The whole screen tested about 340,000 compounds, of which about 700 (0.21%) were called active. Cut-off read from the data, not from the text of the source: active = inhibition above about 22% (passing the limit was not always enough); inactive = the rest. The entries come from a sample that favours actives as a whole.
These compounds were tested against Mu-type opioid receptor (Homo sapiens) + Delta-type opioid receptor (Homo sapiens) (UniProt P35372+P41143) (assay: OPRM1-OPRD1 heterodimer inverse agonism – cell-based, luminescence, primary screen (AID 504357;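 note: 0% = cells with DMSO and 100% = wells without cells with DMSO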)). Conditions: cell-based MOR-DOR heterodimer luminescence, at 9.3 µM, active compounds read high.
Mu-type opioid receptor (Homo sapiens) + Delta-type opioid receptor (Homo sapiens), sequence (P35372 whole entry, looked up): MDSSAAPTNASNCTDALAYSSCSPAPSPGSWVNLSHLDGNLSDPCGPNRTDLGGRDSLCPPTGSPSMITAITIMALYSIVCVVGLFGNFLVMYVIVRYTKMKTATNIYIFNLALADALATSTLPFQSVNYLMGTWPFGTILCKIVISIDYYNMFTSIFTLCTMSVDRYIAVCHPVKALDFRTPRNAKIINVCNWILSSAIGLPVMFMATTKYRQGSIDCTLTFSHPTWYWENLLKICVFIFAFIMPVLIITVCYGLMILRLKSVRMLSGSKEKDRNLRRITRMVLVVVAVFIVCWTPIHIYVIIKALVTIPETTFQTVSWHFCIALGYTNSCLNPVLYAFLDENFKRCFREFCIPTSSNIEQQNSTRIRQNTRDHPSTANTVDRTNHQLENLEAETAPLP
Mu-type opioid receptor (Homo sapiens) + Delta-type opioid receptor (Homo sapiens), sequence (P41143 whole entry, looked up): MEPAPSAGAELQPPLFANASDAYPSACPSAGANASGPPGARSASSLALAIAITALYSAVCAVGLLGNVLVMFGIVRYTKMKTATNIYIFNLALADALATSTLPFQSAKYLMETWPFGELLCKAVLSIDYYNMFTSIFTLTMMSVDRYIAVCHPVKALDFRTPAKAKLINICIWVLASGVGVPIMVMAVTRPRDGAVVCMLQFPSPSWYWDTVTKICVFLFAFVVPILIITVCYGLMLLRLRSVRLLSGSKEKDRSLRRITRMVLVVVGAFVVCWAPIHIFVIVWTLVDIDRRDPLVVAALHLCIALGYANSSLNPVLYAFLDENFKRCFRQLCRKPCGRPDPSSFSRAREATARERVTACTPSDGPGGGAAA
In the case of `O=C(NCCN1CCOCC1)/C(=C/c1ccc(F)cc1)NC(=O)c1ccccc1`, the inhibition is reported as 18.7% (inactive). In the case of `CCOc1ccc(NC(=O)CN(C)CC(=O)NC(C)c2ccccc2)cc1OCC` (stereo unspecified), the inhibition is reported as 1.67% (inactive). For `O=C(Cc1c(Cl)cccc1Cl)NC1CC1`, the inhibition was 1.58% (inactive). With `Cc1ccc(NC2(C#N)C(=O)Nc3ccccc32)cc1` (stereo unspecified) the inhibition was 63.2% (active). In the case of `OCC[C@H]1C[C@H](O)[C@@H](O)[C@]2(CCCCO2)O1`, the inhibition is reported as 1.27% (inactive). With `Cc1cc(Cl)c2oc(C(=O)N(C)C(C)c3ccccn3)c(C)c2c1` (stereo unspecified) the inhibition was -14% (inactive). For `O=C(CCl)NNc1cccc(Cl)n1`, the inhibition was 75% (active). `CCCNC(=O)N1CCN(C(=O)NCCC)CC1` was tested, and the inhibition was -0.22% (inactive). With `Cc1cccc(N(C)C(=O)c2cc(S(=O)(=O)N3CCCCC3)c[nH]2)c1` the inhibition was -2.65% (inactive). With `CSCCC(NC(=O)COc1ccccc1)C(=O)OCc1ccc(Cl)cc1` (stereo unspecified) the inhibition was -17.1% (inactive). For `CC1CCCCC1NC(=O)COC(=O)Cc1ccc(Cl)cc1` (stereo unspecified), the inhibition was 21.7% (inactive). For `CNS(=O)(=O)c1ccc(N2CCCC2=O)c([N+](=O)[O-])c1`, the inhibition was -2.31% (inactive). In the case of `COC(=O)c1cc2occc2n1Cc1nc(-c2ccccc2C)oc1C`, the inhibition is reported as -3.9% (inactive). `COc1ccc(NC(=O)CSc2nnc(Cc3ccccc3)c(=O)n2N)cc1` was tested, and the inhibition was 4.15% (inactive). In the case of `Cc1ccccc1C(CC(=O)c1cccs1)C(C#N)C#N` (stereo unspecified), the inhibition is reported as 8.61% (inactive). In the case of `COc1cccc(C(CC(=O)NCCN2CCOCC2)NS(=O)(=O)c2ccc(C)cc2)c1OC` (stereo unspecified), the inhibition is reported as 4.11% (inactive). For `CC1CN(S(=O)(=O)c2ccc(C(=O)NN3CCN(C)CC3)cc2)CC(C)O1` (stereo unspecified), the inhibition was -5.71% (inactive). In the case of `CCc1cccc(C)c1NS(=O)(=O)c1cc(Br)cnc1N`, the inhibition is reported as -50.1% (inactive). `CCN1C[C@@H]2[C@@H]3C(=O)N(Cc4ccccc4)C(=O)[C@@H]3[C@](C)(C1=O)N2C(=O)c1ccc(C(C)(C)C)cc1` was tested, and the inhibition was 0.58% (inactive). With `Cc1c(C(=O)N(Cc2ccccc2)Cc2cccnc2)cnn1-c1ccc(F)cc1` the inhibition was 15.9% (inactive). `Cc1cccc(NC(=O)Cc2ccc(Br)cc2)n1` was tested, and the inhibition was 2.04% (inactive). `Cc1cc(C)cc(N)c1` was tested, and the inhibition was 14.8% (inactive). With `Cc1ccc(C(=O)CNc2ccc(F)cc2)cc1` the inhibition was 42.7% (active). With `COc1ccc(CNCCCn2cnc3c(OCc4ccccc4)ncnc32)cc1` the inhibition was 11.7% (inactive). For `Cc1cccc(N=Nc2c(O)[nH]c3ccc(F)cc23)c1`, the inhibition was 33% (active). In the case of `CCOc1ccc(S(=O)(=O)N2CCCC(C(=O)N3CCC(C(N)=O)CC3)C2)cc1Cl` (stereo unspecified), the inhibition is reported as 5.16% (inactive). With `Nc1nnc(C2CCCC2)s1` the inhibition was 11.4% (inactive). With `Oc1ccc(N=Nc2nccs2)c(O)c1` the inhibition was 37.2% (active). For `CC(c1ccco1)N(C(=O)c1ccc(S(=O)(=O)N2CCCCC2)cc1)c1ccccn1` (stereo unspecified), the inhibition was 13.7% (inactive). For `CCCCCCCCCCCCN1[C@@H](CC(C)=O)c2cc(F)cc(F)c2S1(=O)=O`, the inhibition was 8.79% (inactive). With `COCC(C)OC(=O)c1c(N)n(CCCN2CCOCC2)c2nc3ccccc3nc12` (stereo unspecified) the inhibition was 10.3% (inactive). `C=CCN1C(=O)C(O)(CC(=O)c2ccccn2)c2ccccc21` (stereo unspecified) was tested, and the inhibition was 15.1% (inactive). In the case of `COc1cc(C(=O)OCC(=O)N(CC(C)C)C2CCS(=O)(=O)C2)ccc1OCC(C)C` (stereo unspecified), the inhibition is reported as 12.3% (inactive). `CCOC(=O)c1cccc(NC(=O)C2CCN(c3ncnc4c3nc3n4CCCCC3)CC2)c1` was tested, and the inhibition was -0.14% (inactive). `Cc1cccc2c1N(CCOc1ccccc1)C(=O)C2=O` was tested, and the inhibition was 55.7% (active). For `O=C(CC(=O)c1cccnc1)c1ccccc1`, the inhibition was 13.2% (inactive). For `Cc1ccc(CN(C(=O)c2sc3ccccc3c2Cl)C2CCS(=O)(=O)C2)cc1` (stereo unspecified), the inhibition was -141% (inactive). In the case of `Cc1ccc(CN(CC(=O)NCC2CCCO2)S(=O)(=O)c2ccc(C)cc2)cc1` (stereo unspecified), the inhibition is reported as 10.1% (inactive). For `O=C1C[C@@H]2c3c(cccc3CN1Cc1ccccc1)C[C@@H](O)[C@H]2O`, the inhibition was 1.13% (inactive). For `O=S(=O)(c1ccc(Br)cc1)n1ccc2ccccc21`, the inhibition was -60.1% (inactive). In the case of `Cc1nc2nc(SCC(=O)Nc3cccc(F)c3)[nH]c2cc1Br`, the inhibition is reported as -28.8% (inactive). `O=C(C1CC(=O)N(c2ccc(F)cc2)C1)N1CCN(c2ccccc2)CC1` (stereo unspecified) was tested, and the inhibition was 14% (inactive). For `CC(=O)N1c2ccc(S(=O)(=O)N3CCCC(C(=O)Nc4ccc(C)cc4C)C3)cc2CC1C` (stereo unspecified), the inhibition was -10.6% (inactive). In the case of `CN(c1ccccc1)S(=O)(=O)c1cc(C(=O)N2CCN(c3ncccn3)CC2)ccc1Cl`, the inhibition is reported as 2.36% (inactive). With `Cc1ccc(-n2nc(-c3ccco3)cc2C(=O)NCc2cccnc2)cc1` the inhibition was 10.7% (inactive). For `CCOc1cc(NS(=O)(=O)c2ccc(OC)cc2)c(OCC)cc1NC(C)=O`, the inhibition was -4.39% (inactive). For `CCOc1ccc(S(=O)(=O)NCCC(=O)N2CCCCCCC2)cc1`, the inhibition was -1.55% (inactive). With `CN(C)/C=C1\C=C(c2ccccc2)OC1=O` the inhibition was 5.39% (inactive). With `O=C1NC(=O)C(CCc2ccccc2)(c2ccccc2)N1` (stereo unspecified) the inhibition was 16.3% (inactive). `COc1ccc(NC(=O)CCn2ccnc2)c(OC)c1` was tested, and the inhibition was 9.95% (inactive). In the case of `COC(=O)CSc1nc2c(c(C3CC=CCC3)c1C#N)CCC2` (stereo unspecified), the inhibition is reported as 0.33% (inactive). `CCOC(=O)CN1C(=O)C(=O)c2cc(C)ccc21` was tested, and the inhibition was 40.6% (active). In the case of `Cc1ccsc1C(=O)NCCc1ccco1`, the inhibition is reported as 7.66% (inactive). With `Cc1ccccc1NC(=O)CSC1=NCCN1` the inhibition was 6.55% (inactive). `COc1ccc(-n2c(O)c(C=NCC(c3ccco3)N3CCCC3)c3ccccc3c2=O)cc1OC` (stereo unspecified) was tested, and the inhibition was 12.1% (inactive). `CN(C(=O)CCn1c(=S)oc2ccccc21)C1CCCCC1` was tested, and the inhibition was 10.3% (inactive). `CC1(C)NC(=O)N(CCOc2cccc(Oc3ccccc3)c2)C1=O` was tested, and the inhibition was 10.6% (inactive). `CN(/N=C/c1ccccc1)C(=S)c1ccccc1` was tested, and the inhibition was -3.87% (inactive). With `Cc1ccccc1NC(=O)c1cc(S(=O)(=O)N2CCOCC2)cs1` the inhibition was 4.89% (inactive). With `Cc1ccc(Cc2nnc(SCC(=O)Nc3ccc(C)cc3C)[nH]c2=O)cc1` the inhibition was -25.8% (inactive). For `COc1ccc(-c2ccc(CNCCCN3CCOCC3)o2)cc1Cl`, the inhibition was -3.74% (inactive). `Cc1cc(NC(=O)CN2CCC(O)(c3cccc(F)c3)CC2)no1` was tested, and the inhibition was 10.8% (inactive). In the case of `COC(=O)c1cccc(C(=O)N2CCCC(Nc3ccc4c(c3)OCCO4)C2)c1` (stereo unspecified), the inhibition is reported as -2.83% (inactive). With `CCOC(=O)CN1C(=O)C(O)(CC(=O)c2ccccn2)c2ccccc21` (stereo unspecified) the inhibition was 49.5% (active). For `COc1c(C=O)c(CCN(C)C(=O)c2ccc(F)cc2)cc2c1OCO2`, the inhibition was 9.88% (inactive). `Cn1ccs/c1=N\S(=O)(=O)c1ccc(C(C)(C)C)cc1` was tested, and the inhibition was 4.78% (inactive). For `CCCOC(=O)Cc1c(O)c2ccccc2[nH]c1=O`, the inhibition was 15.1% (inactive). With `Cc1cccc(C)c1Nc1c(-c2ccccc2O)nc2ncccn12` the inhibition was 5.45% (inactive). In the case of `O=C(O)c1ccc(S(=O)(=O)N2CCOCC2)o1`, the inhibition is reported as -0.55% (inactive). `CN(CC(=O)Nc1cccc2c1CCCC2)S(=O)(=O)c1ccc(Cl)cc1` was tested, and the inhibition was -0.65% (inactive). `CSc1ccccc1C(=O)OCC(=O)N1CCN(C(C)=O)CC1` was tested, and the inhibition was 12.6% (inactive). For `Cc1cccc(NC(=O)NC2(C)CCS(=O)(=O)C2)c1` (stereo unspecified), the inhibition was -1.39% (inactive). `COc1ccccc1CN1CCCC(N2CCN(c3ccc(F)cc3)CC2)C1` (stereo unspecified) was tested, and the inhibition was 8.79% (inactive). With `O/N=C(\c1ccc2c(c1)OCCO2)C1CCCCC1` the inhibition was 10.1% (inactive). With `CN(c1ccccc1)S(=O)(=O)c1ccc(NC(=O)COc2ccccc2)cc1` the inhibition was 31.1% (active). With `CCCCCC(O)(CCN1CCCCC1)c1ccccc1` (stereo unspecified) the inhibition was 4.99% (inactive). With `C=CCN1C(=O)C(O)(CC(=O)c2ccc(Cl)cc2)c2ccccc21` (stereo unspecified) the inhibition was 12% (inactive). In the case of `O=C(CCc1nc2sc3c(c2c(=O)[nH]1)CCCC3)NCC(=O)Nc1ccccc1Br`, the inhibition is reported as 17% (inactive). `O=C1C(=O)N(c2ccccc2)c2ccccc21` was tested, and the inhibition was 47.8% (active). For `N#CC1=C(N)C(C#N)(C#N)[C@H](c2ccsc2)[C@H]2COCC=C12`, the inhibition was 25.7% (active). `Cc1ccc2c(c1)C(O)(CC(=O)c1cccnc1)C(=O)N2` (stereo unspecified) was tested, and the inhibition was 37.3% (active). `COC(=O)Cc1ccc(NC(=S)NCc2ccccc2)cc1` was tested, and the inhibition was 5.98% (inactive). `Cc1ccc(C(=O)NC2CCN(C(=O)Nc3ccc(F)cc3)CC2)cc1` was tested, and the inhibition was 6.33% (inactive). In the case of `CCOc1ccc(NC(=O)c2ccc(NC(=O)C3CCCO3)cc2)cc1` (stereo unspecified), the inhibition is reported as 12.6% (inactive). With `CCc1c(Nc2ccccc2C)nc(N)[nH]c1=O` the inhibition was 0.05% (inactive). With `CCCCCC(=O)NC(=S)NNC(=O)c1ccc([N+](=O)[O-])cc1` the inhibition was -3.86% (inactive). For `CN(C)c1cc(N)c2ccccc2n1` (tested in a mixture with another compound), the inhibition was 9.35% (inactive). For `Cc1ccc2c(c1)C(O)(CC(=O)c1cccc(-n3cccc3)c1)C(=O)N2` (stereo unspecified), the inhibition was 17.9% (inactive). For `Cc1cccc(-n2c(Cc3cc(=O)[nH]c(=O)[nH]3)nnc2SCC(=O)Nc2cccc(C(F)(F)F)c2)c1`, the inhibition was -3.78% (inactive). For `CCOC(=O)c1sc(-c2cccc([N+](=O)[O-])c2)cc1N`, the inhibition was -25.6% (inactive). For `O=C(CN1C(=O)C2C3C=CC(C3)C2C1=O)NCC1COc2ccccc2O1` (stereo unspecified), the inhibition was -16.6% (inactive). In the case of `COc1cc2sc(C)nc2cc1C`, the inhibition is reported as -8.04% (inactive). For `O=C(COc1ccccc1)Nc1ccc(F)cc1`, the inhibition was 7.72% (inactive). For `NS(=O)(=O)c1ccc(N=Nc2c(O)[nH]c3ccc(Br)cc23)cc1`, the inhibition was 16.9% (inactive). `CCOC(=O)C1CCN(C(=O)CN2C(=O)c3cccnc3Oc3ccc(C)cc32)CC1` was tested, and the inhibition was 20% (inactive). With `FC(F)(F)C1CCCN(c2nsc3ccccc23)C1` (stereo unspecified) the inhibition was 11.2% (inactive).

— PubChem BioAssay AID504357 (The Scripps Research Institute Molecular Screening Center, 2011)
